Screening results as filed in PubChem.
hERG WT inh – qHTS for Inhibitors of KCHN2 3.1: Wildtype qHTS | Voltage-gated inwardly rectifying potassium channel KCNH2 (Homo sapiens), Q12809 | U2OS, BacMam KCNH2, thallium flux FluxOr; active compounds read low | activity change, % at 1.84 µM | actives 0.37% (n = 340,000) | AID 720551, 2013;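 active means maximum activity change below -70%; inconclusive means maximum activity change between -70% and -50%; inactive means maximum activity change above -50%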; further: on the % scale 0 is the no-effect control and ±100 the full control effect
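U2OS cells transduced with wild-type KCNH2 virus are loaded with FluxOr dye for 45 min, and thallium flux is measured in kinetic reads before and after stimulation buffer. Rate constants are normalized to DMSO controls.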
Mm-Cpn inhibitor – Inhibitors of TCP-1 ring complex (TRiC) of Methanococcus maripaludis (MmCpn): qHTS. AID 504842, 2011. Potency, µM (titrated, usually from 76.9 µM), without a hit: top-dose activity, negative = inhibition, hits mostly inhibitors. actives 0.031% (n = 330,000). purified Mm-Cpn ATPase, ADP Transcreener TR-FRET; active means well fitted inhibition curve with a large enough effect; inconclusive means small, poorly fitted or top-dose-only effect; further: potency means the concentration at half of the fitted maximal effect; on the % scale 0 is the no-effect control and ±100 the full control effect; nearly all actives have a fitted effect of over 80% in size
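Quantitative HTS used 25 nM Mm-CPN and 10 uM ATP in magnesium/KCl Tris buffer, pH 7.4, with 1 mM DTT. Hydrolysis ran 30 min at 37°C; ADP was read by HTRF.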
KCNH2 3.1 inh – qHTS for Inhibitors of KCHN2 3.1: Mutant qHTS. actives 0.95% (n = 340,000). U2OS KCNH2 3.1, thallium flux FluxOr; active compounds read low. activity change, % (tested at about 1.8 µM). Potassium voltage-gated channel subfamily H member 2, brain isoform KCNH2 3.1 (human). AID 720553, 2013;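 active means maximum activity change below -70%; inconclusive means maximum activity change from -70% to -50%; inactive means maximum activity change above -50%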;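 further: thallium influx rate constant from kinetic fluorescence after stimulation buffer; on the % scale 0 is the no-effect control and ±100 the full control effect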
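FluxOr-based Tl+ influx in U2OS cells transduced with KCNH2 3.1 virus; rate constants normalized to DMSO controls.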
Rango-impB inh – qHTS Assay for Inhibitors of Rango (Ran-regulated importin-beta cargo) - Importin beta complex formation | Rango CFP/YFP FRET sensor + importin beta, 45 min | Potency, µM (titrated, usually from 92.2 µM), for the others: top-dose inhibition of complex formation | actives 0.031% (n = 340,000) | AID 540263, 2011;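 further: potency means the concentration at half of the fitted maximal effect; 0% = DMSO wells and 100% = buffer wells lacking importin beta; nearly all actives have a fitted effect of over 15% in size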
Target sequence (Q14974 whole entry, looked up): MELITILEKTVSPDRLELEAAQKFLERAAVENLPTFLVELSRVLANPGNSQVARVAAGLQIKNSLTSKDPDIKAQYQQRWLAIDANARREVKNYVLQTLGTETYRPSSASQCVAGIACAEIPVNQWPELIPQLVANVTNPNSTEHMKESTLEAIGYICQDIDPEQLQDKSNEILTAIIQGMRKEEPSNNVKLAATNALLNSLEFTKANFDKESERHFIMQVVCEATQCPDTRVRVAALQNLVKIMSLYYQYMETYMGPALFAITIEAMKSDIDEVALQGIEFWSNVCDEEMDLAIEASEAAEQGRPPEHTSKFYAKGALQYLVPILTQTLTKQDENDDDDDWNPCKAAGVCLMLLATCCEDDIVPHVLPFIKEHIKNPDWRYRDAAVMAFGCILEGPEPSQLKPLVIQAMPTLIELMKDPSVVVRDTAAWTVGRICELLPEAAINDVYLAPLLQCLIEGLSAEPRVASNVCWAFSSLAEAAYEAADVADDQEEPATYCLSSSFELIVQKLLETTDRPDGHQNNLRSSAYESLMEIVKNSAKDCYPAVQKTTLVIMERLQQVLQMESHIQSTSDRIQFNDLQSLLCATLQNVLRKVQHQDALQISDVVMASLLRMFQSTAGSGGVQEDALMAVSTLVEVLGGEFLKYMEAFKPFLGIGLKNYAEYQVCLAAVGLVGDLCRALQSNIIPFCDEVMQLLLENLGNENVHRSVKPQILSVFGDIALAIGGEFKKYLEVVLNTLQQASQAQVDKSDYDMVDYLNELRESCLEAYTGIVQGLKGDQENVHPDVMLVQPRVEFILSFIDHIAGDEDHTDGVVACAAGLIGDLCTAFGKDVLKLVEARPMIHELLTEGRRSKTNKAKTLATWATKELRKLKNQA
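FRET biosensor Rango (snurportin 1 IBB between N-terminal EYFP and C-terminal Cerulean), 50 nM in PBS/1 mM DTT/0.02% Tween-20/0.1% BSA, preincubated 5 min RT with compound; 0.125 microM importin beta added, 45 min RT, CFP/YFP FRET ratio read.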
Rango dissoc inh – qHTS Assay for Inhibitors of RanGTP induced Rango (Ran-regulated importin-beta cargo) - Importin beta complex dissociation; Snurportin-1 (Homo sapiens) + GTP-binding nuclear protein Ran (Homo sapiens) + Importin …; Biochemical FRET Rango-importin beta, RanGTP-induced dissociation; Potency, µM (series often up to 46.1 µM), without a hit: at the top dose activity change, negative = inhibition; actives 0.071% (n = 340,000); AID 540253, 2011; further: potency means the concentration at half of the fitted maximal effect; % of control where 0% means no effect; nearly all actives have a fitted effect of over 45% in size
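Quantitative HTS using a FRET biosensor: 0.1 uM Rango, 0.25 uM importin beta, 0.6 uM Ran, 2 mM GTP, 0.2 uM RCC1 final, PBS with DTT, Tween-20 and BSA. Post-read taken 45 min after Ran addition.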
CCT chaperon mod – High-Throughput Screening for Modulators of Cytosolic Chaperonin Activity; purified chaperonin ATPase assay, HTRF ADP detection, 30 min; activity change, % (test concentration not listed), hits read low; actives 0.3% (n = 360,000); in the data active means activity change below about -30%; further: on the % scale 0 is the no-effect control and ±100 the full control effect
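TRiC at 40 or 20 nM final (batch-dependent) in 30 mM Tris pH 7.4, 100 mM KCl, 5 mM MgCl2, 1 mM DTT, with compound at single 76 uM and 10 uM ATP, 30 min at 37 deg C. ADP detected by HTRF Transcreener, 665/615 ratio.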
Numbers without * were called inactive; ? = inconclusive; · = no result shown. In the library only some 1.4% were active in any assay of this set; here they are far more common. Unless noted, the call rests on the fitted dose curve.

SMILES	hERG WT inh	Mm-Cpn inhibitor	KCNH2 3.1 inh	Rango-impB inh	Rango dissoc inh	CCT chaperon mod
S=C1NCN(C2CCCCC2)CN1c1ccccc1	-3	2%	-96*	1%	-3%	-2
CCOC(=O)C1(CCOc2ccccc2)CCN(Cc2ccc(OCC)c(CO)c2)CC1	-87*	·	-108*	0%	6%	0
CCOc1ccc(Cc2nnc(SCC(=O)Nc3ccc(OC)cc3)n(N)c2=O)cc1	1	-1%	-8	-1%	11%	0
CC1CCN(S(=O)(=O)c2ccc(C(=O)NCc3cccnc3)cc2)CC1	-263*	2%	3	1%	9%	1
C/C(N)=C(/C#N)C(=O)CSc1nnc(Nc2cccc(C)c2C)s1	-9	1%	-6	1%	-3%	-3
Cc1ccc(C2(C)NC(=O)N(CC(=O)NNC(=O)c3ccccc3F)C2=O)cc1 (centres undefined)	-16	2%	-7	0%	-8%	-3
O=C(CSc1nnc(-c2cccnc2)n1Cc1ccco1)c1ccccc1	15	0%	-17	0%	-14%	-1
Cc1nnc2c3ccccc3c(-c3ccc(O)cc3)nn12	-12	0%	2	2%	1%	2
Cc1cc(CN2CCC(n3nccc3NC(=O)c3ccccc3Cl)CC2)cc(C)c1O	-1	-2%	-77*	1%	2%	2
COc1cc2c(O)c3c(c(-c4ccc5c(c4)OCO5)c2cc1OC)C(=O)OC3	-11	1%	-1	?	?	0
CC1CCC(n2c(=S)[nH]c3ccccc3c2=O)CC1 (centres undefined)	-24	2%	6	3%	-7%	-2
O=C(CN1CCCCCC1)NN(Cc1ccccc1)c1ccccc1	-45	-1%	-95*	0%	3%	0
CC(C)c1ccc(/C=N/NC(=O)CCNC(=O)c2ccccc2)cc1	0	1%	-16	1%	-1%	0
Cc1ccc(NC(=O)CSc2nnc(COc3ccc(C#N)cc3)n2-c2ccccc2)cc1C	-13	1%	-71*	-1%	20%	1
CC(C)C(=O)Nc1c2c(nn1-c1ccc(F)cc1)CS(=O)(=O)C2	-8	-10%	-109*	1%	8%	0
Cc1ccccc1C(=O)NCC(=O)OCC(=O)NC(C)C1CC2CCC1C2 (centres undefined)	6	-1%	12	-1%	5%	-2
CN(C)c1ccc(CNC(=O)C2(C)Cc3c(-c4cccc(C(F)(F)F)c4)ccnc3O2)cc1 (centres undefined)	·	·	·	·	·	-3
S=c1[nH]nc(COc2ccccc2)n1/N=C/C=C/c1ccco1	-8	-3%	-1	-2%	-1%	1
COc1ccc(/C=C/C(=O)O)cc1S(=O)(=O)NC1CCS(=O)(=O)C1 (centres undefined)	16	-6%	-3	-2%	7%	-97*
CC1CCCCC1NC(=S)NC(=O)c1sc2ccccc2c1Cl (centres undefined)	4	?	-30	?	-5%	-47*
CCN(C[C@H]1N[C@@](CC)(C(=O)OC)[C@H]2C(=O)N(Cc3ccccc3)C(=O)[C@@H]12)C(=O)Nc1ccc(C(F)(F)F)cc1	-5	1%	-75*	0%	-8%	0
N#Cc1ccc(-c2ccccc2)nc1SCC(=O)c1cc2ccccc2oc1=O	-2	-8%	4	?	16µM*	1
COc1ccc(-c2coc3cc(OC4OC(CO)C(O)C(O)C4O)cc(O)c3c2=O)cc1 (centres undefined)	13	1%	-12	0%	16%	1
CCOc1ccc(N2C(=O)CC(N3CCN(c4ccc([N+](=O)[O-])cc4)CC3)C2=O)cc1 (centres undefined)	-10	2%	-91*	-1%	-5%	-3
O=C1Nc2cc(Cl)c(Cl)cc2N(O)N1c1ccc(Cl)c(Cl)c1	-19	2%	-107*	2%	1%	-2
SMILES	hERG WT inh	Mm-Cpn inhibitor	KCNH2 3.1 inh	Rango-impB inh	Rango dissoc inh	CCT chaperon mod
CN1CCC(=O)N([C@H](CSc2ccccc2)Cc2ccccc2)CC1	·	1%	·	-1%	-1%	-1
CC(C)(C)c1ccc(OCCC(=O)NNC(=O)c2ccncc2)cc1	-2	-10%	0	-1%	4%	-1
COc1ccc(CN2C3CCCC2CC(NC(=O)Nc2ccccc2)C3)cc1 (centres undefined)	-36	-2%	-40	0%	-9%	1
O=C(O)CCCN1C(=O)C2C3CC(C2C1=O)C1C(c2ccccc2)c2sc(=O)[nH]c2SC31 (centres undefined)	-15	0%	3	?	-2%	-1
O=C(Nc1cccc(-c2csc(Nc3ccccc3)n2)c1)c1ccccc1	19	-5%	-79*	6%	8%	-1
O=C(Nc1cccnc1)c1cc2c(s1)-c1ccccc1OC2	18	-1%	-13	-1%	6%	-71*
CC(Oc1ccc(Cl)cc1Cl)C(=O)NNC(=O)C(=O)N1CCCCC1 (centres undefined)	-3	1%	-1	-3%	5%	1
CN(C)S(=O)(=O)c1ccc(N2CCCC2)c(C(=O)N2CCN(c3ccc([N+](=O)[O-])cc3)CC2)c1	-83*	-1%	-116*	0%	?	0
CCn1cc(S(=O)(=O)NC2CCCCC2)cn1	12	-2%	-1	-1%	-10%	0
Cc1cccc(Oc2sc(C(=O)c3ccccc3)c(N)c2C#N)c1	8	-13%	6	-2%	2%	-1
CC(C)=CC(=O)OCC(=O)Nc1ccccc1Cl	6	1%	4	-1%	-19%	-54*
O=C1CC2(CCN(C(=O)COc3ccc(Cl)cc3)CC2)Oc2ccccc21	-47	0%	-86*	3%	11%	1
COCCNS(=O)(=O)c1ccc(-c2ccc(S(=O)(=O)NCCOC)cc2)cc1	7	-22%	3	-2%	2%	-2
COc1ccccc1CN(CC(=O)NCc1ccc(F)cc1)C(=O)c1csnn1	-1	0%	-82*	-3%	5%	-1
O=S(=O)(Nc1ccc(Cl)cn1)c1ccc(F)cc1	-2	-3%	-9	1%	-3%	-3
Cc1ccccc1NS(=O)(=O)c1ccc2[nH]cc(C(=O)NCCc3ccccc3)c(=O)c2c1	·	1%	·	·	·	·
